Data: the supplement of paper PMC11732987, “Enantioselective OTUD7B fragment discovery through chemoproteomics screening and high-throughput optimisation” (Communications Chemistry, 2025)

Experiments:
Assay in all cases: log2 ratio of Biotin-Ahx-Ub-VS probe labelling (fragment/DMSO); higher = less target engagement (more negative = stronger competition), active = hit call of the paper (q ≤ 0.05, log2 ratio ≤ -1)
Details in all cases: compound concentration: 200 uM; treatment time: 3 h
USP34 = USP34 (UniProt Q70CQ2)
Chain of USP34 (Q70CQ2 whole entry, the tested form may be a part): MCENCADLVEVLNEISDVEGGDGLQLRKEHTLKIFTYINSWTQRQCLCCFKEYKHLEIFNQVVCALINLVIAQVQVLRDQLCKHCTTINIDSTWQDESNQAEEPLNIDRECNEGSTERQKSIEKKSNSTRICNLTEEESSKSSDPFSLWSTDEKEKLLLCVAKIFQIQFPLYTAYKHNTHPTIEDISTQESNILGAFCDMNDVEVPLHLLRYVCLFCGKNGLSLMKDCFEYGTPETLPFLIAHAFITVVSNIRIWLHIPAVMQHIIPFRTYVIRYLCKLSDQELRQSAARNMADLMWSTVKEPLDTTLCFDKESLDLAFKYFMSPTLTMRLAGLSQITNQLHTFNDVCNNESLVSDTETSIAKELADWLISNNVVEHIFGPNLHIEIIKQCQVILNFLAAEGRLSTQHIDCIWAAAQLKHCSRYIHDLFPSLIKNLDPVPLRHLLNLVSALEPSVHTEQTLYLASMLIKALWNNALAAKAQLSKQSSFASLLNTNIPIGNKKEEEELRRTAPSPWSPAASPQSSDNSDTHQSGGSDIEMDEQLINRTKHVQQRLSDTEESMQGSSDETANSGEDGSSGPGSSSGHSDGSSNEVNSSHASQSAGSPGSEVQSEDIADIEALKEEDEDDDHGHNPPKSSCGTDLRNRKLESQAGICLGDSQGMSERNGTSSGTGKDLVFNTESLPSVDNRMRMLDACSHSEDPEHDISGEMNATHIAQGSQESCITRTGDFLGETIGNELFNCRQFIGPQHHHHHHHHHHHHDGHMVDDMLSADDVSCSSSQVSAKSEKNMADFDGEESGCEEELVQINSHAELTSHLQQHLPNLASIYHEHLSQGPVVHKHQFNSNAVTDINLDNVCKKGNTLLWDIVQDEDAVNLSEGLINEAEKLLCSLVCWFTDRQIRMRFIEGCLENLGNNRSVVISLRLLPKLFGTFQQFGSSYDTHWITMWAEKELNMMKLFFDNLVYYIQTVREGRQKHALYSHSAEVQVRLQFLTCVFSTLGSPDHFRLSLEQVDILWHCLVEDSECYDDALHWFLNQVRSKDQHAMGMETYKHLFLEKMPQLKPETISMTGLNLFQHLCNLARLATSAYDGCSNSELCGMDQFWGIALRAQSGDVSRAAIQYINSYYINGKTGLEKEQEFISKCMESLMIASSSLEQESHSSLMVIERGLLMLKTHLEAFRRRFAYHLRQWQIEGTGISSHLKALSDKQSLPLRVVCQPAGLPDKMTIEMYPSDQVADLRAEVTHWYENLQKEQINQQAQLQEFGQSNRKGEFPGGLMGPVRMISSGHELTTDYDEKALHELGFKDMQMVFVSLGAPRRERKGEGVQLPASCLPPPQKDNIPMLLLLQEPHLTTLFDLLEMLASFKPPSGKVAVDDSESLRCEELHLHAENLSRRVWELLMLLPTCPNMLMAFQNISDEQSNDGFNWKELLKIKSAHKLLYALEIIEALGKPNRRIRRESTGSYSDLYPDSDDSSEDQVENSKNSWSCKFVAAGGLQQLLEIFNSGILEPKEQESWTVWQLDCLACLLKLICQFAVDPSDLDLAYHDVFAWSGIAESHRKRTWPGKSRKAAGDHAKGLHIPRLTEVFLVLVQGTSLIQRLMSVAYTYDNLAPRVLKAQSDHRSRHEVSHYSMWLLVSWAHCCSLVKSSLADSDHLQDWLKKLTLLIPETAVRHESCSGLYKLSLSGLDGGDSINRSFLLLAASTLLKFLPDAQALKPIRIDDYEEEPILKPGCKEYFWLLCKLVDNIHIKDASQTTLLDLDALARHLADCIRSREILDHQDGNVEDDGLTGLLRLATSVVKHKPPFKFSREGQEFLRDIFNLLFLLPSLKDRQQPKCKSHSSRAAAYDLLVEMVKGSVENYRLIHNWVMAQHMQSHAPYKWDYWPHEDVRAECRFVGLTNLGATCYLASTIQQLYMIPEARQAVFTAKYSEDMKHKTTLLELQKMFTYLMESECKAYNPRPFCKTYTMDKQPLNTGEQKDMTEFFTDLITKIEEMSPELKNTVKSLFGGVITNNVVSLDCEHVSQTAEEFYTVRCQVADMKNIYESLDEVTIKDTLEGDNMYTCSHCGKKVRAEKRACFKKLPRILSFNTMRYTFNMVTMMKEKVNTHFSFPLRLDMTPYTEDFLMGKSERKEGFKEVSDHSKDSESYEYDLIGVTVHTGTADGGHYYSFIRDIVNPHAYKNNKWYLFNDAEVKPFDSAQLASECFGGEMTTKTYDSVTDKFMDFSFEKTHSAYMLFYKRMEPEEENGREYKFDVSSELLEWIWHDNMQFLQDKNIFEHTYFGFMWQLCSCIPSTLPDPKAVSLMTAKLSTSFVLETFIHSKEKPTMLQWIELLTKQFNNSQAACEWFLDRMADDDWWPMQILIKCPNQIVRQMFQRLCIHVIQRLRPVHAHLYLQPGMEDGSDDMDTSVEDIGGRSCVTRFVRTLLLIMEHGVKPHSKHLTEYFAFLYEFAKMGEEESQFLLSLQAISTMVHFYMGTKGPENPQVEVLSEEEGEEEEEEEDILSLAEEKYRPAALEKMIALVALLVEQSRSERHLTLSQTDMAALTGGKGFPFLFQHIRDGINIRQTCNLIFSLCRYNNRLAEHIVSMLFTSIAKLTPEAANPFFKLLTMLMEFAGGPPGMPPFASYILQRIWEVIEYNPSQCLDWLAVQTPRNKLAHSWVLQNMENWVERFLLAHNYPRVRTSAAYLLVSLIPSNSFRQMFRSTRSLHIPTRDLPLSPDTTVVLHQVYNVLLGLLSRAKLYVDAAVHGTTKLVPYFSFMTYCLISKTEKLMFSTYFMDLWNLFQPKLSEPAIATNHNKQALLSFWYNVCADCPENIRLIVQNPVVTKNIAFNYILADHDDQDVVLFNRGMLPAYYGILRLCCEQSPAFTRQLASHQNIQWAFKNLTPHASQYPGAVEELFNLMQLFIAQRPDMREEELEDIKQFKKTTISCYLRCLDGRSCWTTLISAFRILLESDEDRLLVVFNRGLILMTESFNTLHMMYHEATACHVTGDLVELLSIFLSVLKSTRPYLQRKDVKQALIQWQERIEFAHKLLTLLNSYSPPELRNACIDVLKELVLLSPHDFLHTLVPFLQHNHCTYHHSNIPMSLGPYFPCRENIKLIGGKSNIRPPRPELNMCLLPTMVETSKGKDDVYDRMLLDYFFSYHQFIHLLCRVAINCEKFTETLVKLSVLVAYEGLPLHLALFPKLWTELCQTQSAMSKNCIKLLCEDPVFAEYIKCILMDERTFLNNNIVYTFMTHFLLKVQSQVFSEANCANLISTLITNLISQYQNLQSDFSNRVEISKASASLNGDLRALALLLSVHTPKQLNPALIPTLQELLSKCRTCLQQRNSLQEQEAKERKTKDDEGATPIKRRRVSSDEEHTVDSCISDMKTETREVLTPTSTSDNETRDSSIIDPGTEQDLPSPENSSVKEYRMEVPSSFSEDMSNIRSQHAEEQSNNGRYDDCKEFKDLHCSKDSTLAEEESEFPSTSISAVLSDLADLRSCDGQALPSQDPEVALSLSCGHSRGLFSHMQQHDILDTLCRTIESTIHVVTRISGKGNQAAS
Summary of the method: (§1)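 The table lists average log2 ratios of fragment over vehicle, from an unpaired t-test on global-median-normalised Spectronaut label-free quantities. Proteins with ≥2 unique peptides were used. Samples were HEK293T lysate (495 µg) treated in triplicate with fragment at 200 µM or vehicle for 3 h, then with Biotin-Ahx-Ub-VS (0.5 µM final) for 1 h, with labelled DUBs NeutrAvidin-enriched and run by diaPASEF LC-MS/MS.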

USP36 = biological target: T1, USP36 (UniProt Q9P275)
T1 sequence (whole entry): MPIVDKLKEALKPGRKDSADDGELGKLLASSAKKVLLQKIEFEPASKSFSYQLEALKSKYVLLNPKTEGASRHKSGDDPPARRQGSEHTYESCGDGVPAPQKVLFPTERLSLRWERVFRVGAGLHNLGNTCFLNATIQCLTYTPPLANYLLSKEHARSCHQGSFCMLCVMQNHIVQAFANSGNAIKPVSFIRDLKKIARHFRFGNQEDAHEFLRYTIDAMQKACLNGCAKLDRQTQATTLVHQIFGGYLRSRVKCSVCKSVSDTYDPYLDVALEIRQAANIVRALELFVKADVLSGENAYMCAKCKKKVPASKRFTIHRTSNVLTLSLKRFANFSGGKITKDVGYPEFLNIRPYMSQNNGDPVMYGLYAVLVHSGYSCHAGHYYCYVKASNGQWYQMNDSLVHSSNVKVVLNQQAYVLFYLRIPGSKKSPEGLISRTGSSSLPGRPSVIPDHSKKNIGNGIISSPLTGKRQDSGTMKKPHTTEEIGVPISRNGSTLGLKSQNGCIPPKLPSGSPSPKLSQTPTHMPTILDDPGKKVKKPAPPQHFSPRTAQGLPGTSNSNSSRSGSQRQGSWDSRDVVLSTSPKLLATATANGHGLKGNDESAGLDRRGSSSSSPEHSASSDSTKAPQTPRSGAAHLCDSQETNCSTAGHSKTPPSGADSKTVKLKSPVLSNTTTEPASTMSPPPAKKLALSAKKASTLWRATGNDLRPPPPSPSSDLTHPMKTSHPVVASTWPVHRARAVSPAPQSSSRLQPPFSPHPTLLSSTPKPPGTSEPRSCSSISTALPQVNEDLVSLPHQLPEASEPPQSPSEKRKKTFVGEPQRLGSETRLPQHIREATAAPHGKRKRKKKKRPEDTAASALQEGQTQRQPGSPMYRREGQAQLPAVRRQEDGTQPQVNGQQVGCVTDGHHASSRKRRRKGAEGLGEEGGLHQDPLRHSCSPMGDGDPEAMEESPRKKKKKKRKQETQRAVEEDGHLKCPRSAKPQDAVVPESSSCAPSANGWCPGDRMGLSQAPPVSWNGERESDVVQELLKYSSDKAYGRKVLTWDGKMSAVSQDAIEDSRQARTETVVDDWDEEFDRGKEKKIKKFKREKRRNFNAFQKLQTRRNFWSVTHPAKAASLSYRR
Summary of the method: as §1

USP38 = biological target: T2, USP38 (UniProt Q8NB14)
T2 sequence (whole entry): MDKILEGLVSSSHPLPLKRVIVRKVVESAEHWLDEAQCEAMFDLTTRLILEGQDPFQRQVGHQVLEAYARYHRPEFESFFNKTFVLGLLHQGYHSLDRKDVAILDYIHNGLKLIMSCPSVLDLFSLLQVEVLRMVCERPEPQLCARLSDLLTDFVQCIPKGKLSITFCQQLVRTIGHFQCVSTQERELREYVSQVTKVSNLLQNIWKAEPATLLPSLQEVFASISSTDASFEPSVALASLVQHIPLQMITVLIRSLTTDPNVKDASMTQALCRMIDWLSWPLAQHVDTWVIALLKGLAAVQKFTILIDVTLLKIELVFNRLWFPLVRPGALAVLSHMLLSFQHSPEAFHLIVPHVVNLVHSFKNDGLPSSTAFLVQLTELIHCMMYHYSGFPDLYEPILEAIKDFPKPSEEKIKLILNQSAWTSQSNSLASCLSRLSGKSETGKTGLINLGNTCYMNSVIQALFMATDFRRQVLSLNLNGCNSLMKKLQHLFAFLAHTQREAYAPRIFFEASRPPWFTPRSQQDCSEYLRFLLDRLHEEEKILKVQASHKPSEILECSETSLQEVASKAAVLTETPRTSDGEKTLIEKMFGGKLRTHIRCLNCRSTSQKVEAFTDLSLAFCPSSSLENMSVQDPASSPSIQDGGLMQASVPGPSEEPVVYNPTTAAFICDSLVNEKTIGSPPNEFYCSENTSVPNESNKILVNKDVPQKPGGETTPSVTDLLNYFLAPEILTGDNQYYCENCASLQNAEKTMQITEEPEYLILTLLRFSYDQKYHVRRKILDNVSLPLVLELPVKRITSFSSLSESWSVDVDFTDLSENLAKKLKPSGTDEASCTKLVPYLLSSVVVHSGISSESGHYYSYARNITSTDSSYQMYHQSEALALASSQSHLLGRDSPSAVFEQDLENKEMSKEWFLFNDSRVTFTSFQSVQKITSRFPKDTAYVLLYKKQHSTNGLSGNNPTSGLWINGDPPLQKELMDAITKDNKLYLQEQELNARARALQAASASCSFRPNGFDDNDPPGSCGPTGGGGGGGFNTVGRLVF
Summary of the method: as §1

USP39 = biological target: T3, USP39 (UniProt Q53GS9)
T3 sequence (whole entry): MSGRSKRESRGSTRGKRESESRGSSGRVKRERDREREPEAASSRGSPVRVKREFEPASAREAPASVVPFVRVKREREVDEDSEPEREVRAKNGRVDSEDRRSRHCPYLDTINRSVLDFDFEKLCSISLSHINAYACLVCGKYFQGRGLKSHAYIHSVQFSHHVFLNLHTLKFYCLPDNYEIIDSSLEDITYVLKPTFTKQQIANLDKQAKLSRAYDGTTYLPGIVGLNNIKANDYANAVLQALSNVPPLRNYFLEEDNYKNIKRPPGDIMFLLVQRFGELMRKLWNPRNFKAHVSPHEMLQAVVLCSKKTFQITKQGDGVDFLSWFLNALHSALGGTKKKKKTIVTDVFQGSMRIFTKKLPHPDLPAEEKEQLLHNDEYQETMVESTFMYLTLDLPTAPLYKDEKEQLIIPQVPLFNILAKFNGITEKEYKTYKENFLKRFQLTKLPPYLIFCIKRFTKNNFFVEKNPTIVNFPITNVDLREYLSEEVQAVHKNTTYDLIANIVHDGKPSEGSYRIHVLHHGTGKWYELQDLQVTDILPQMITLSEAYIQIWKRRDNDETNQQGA
Summary of the method: as §1

USP4 = biological target: T4, USP4 (UniProt Q13107)
T4 sequence (whole entry): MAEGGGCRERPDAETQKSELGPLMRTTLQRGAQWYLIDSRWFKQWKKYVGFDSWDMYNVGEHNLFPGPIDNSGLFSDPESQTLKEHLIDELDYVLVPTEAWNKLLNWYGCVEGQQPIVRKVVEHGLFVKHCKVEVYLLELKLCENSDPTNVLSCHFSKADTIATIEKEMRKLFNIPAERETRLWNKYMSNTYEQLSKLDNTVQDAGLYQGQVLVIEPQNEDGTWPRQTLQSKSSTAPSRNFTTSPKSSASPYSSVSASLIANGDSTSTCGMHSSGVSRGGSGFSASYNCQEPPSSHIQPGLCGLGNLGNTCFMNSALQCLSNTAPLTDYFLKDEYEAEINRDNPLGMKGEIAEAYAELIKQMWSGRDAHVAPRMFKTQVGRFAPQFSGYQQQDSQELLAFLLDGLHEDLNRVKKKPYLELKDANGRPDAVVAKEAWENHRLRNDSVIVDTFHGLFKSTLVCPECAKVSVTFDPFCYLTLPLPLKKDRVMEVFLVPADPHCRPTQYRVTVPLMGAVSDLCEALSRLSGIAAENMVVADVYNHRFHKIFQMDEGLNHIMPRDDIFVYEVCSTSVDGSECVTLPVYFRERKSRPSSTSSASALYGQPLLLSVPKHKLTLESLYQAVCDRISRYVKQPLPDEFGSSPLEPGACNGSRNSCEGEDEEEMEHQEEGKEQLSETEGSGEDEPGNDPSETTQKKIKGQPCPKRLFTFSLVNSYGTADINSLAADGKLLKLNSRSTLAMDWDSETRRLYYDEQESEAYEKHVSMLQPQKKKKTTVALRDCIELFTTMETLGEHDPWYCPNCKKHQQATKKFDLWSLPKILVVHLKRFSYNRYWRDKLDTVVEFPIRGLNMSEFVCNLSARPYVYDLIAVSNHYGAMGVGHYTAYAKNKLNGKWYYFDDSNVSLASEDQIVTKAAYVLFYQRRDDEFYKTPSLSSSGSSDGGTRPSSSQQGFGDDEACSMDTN
Summary of the method: as §1

Measured: log2 ratio of Biotin-Ahx-Ub-VS probe labelling

Cc1ccc(C(=O)NCCNC(=O)CCl)cc1
inactive: USP34 -0.0636 | USP36 0.0541 | USP38 -0.00607 | USP39 -0.0936 | USP4 -0.258
